MITF TRPM1 inh = inhibitors of MITF-driven TRPM1 promoter in melanoma cells; inhibition, % at 12.5 µM; actives 0.83% (n = 330,000); SK-MEL-5 TRPM1 promoter luciferase, 24 h;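 active = mean inhibition across replicates of 60% or more, whatever share of single replicates reaches that level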
Gli-Sufu block = antagonists of Gli-Sufu signaling; Sufu-KO-LIGHT fibroblasts, Gli luciferase reporter luminescence; inhibition, % at 5 µM; actives 0.74% (n = 340,000); AID 588413;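 active = inhibition above about 55%, limit read from the data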;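 also: 0% = DMSO-treated cells and 100% = wells with medium but no cells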
Jurkat NFkB inh = inhibitors of the PMA/ionomycin-induced NF-kB reporter in Jurkat cells | inhibition, % at 4 µM | PMA/ionomycin-induced NF-kB luciferase reporter, luminescence | actives 0.53% (n = 330,000); in the data active = inhibition above about 50%
697 NFkB inh = lowers PMA/ionomycin-induced NF-kB signal in 697 B cells; 697 B-cell NF-kB luciferase reporter, 16 h; inhibition, % at 4 µM; actives 0.33% (n = 330,000); in the data active = inhibition above about 35%
EBV LMP1 NFkB = Epstein-Barr LMP1 NF-kappaB reporter inhibition. LMP1-induced NF-kappaB luciferase reporter cells, luminescence. inhibition, % at 12.5 µM. actives 0.69% (n = 350,000). AID 504558; in the data active = inhibition above about 41%;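 also: 0% = neutral control wells and 100% = reference inhibitor control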
Shn3 inh set2 = inhibitors of Schnurri-3 3'UTR reporter in osteoblasts; Clone20 osteoblast Shn3 3'UTR firefly luciferase, 24 h; inhibition, % at 12.5 µM; actives 0.52% (n = 360,000);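 active = mean inhibition of at least 75% with every replicate also reaching 75%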;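 also: 0% = median of neutral control wells and 100% = pilot-screen positive control compound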
Active calls of the source: *; ? = inconclusive; . = no result shown; ! = not active in a repeat. The list is not random: actives were taken first. Their share in the collection is about 2.3%.

SMILES	MITF TRPM1 inh	Gli-Sufu block	Jurkat NFkB inh	697 NFkB inh	EBV LMP1 NFkB	Shn3 inh set2
CCN1CCN(Cc2ccc(NC(=O)c3ccc(C)c(NC(=O)c4c[nH]c5cc(C(F)(F)F)ccc5c4=O)c3)cc2C(F)(F)F)CC1	103*	6	-23	8	63*!	99*!
Cc1cc(C(=O)COC(=O)c2ccccc2Br)c(C)n1CC1CCCO1 (configuration not stated)	76*	76*	46	-35	75*	?
COc1ccc([C@@H]2C[C@@H](c3ccccc3)Oc3c(C)ccc(C(C)C)c32)cc1	.	.	1	10	.	.
O=C(Nc1nc(-c2cc(Cl)sc2Cl)cs1)c1ccc(Br)s1	0	10	7	-31	44*	-1
COc1ccc(C=C2OC(=O)C(C(C)=O)=C2O)cc1	.	.	.	.	51*	-54
CC(C)CC(=O)/C=C/n1c(=S)oc2ccccc21	76*	8	.	.	66*	97*
O=[N+]([O-])c1cccnc1S(=O)(=O)c1ccccc1	23	10	34	12	-2	98*
O=C(CSc1n[nH]c(-c2ccccn2)n1)Nc1cccc(Cl)c1	33	-3	-1	9	37	92*
Cc1ccc(NC(=O)c2csc(-c3ccccc3)c2C)cc1	16	-141	.	.	45*	56
O=C(COc1ccc(/C=N/NC(=O)c2cc3ccccc3o2)cc1Br)Nc1ccccc1	93*	16	-106	1	6	37
CCN(CC)CCCNc1nc2ccccc2c2[nH]c3ccc(OC)cc3c12	102*	3	.	.	-32	92*
Cc1oc2cc3oc(=O)c(CCC(=O)N4CCC(C(=O)O)(c5ccccc5)CC4)c(C)c3cc2c1C	.	.	.	.	.	13
Cc1ccc(NC(=O)CN2C(=O)CCS(=O)(=O)c3ccccc32)cc1Cl	0	-3	7	-5	-12	-15
O=C1C2C3c4ccccc4C(c4ccccc43)C2C(=O)N1CN1CCOCC1 (configuration not stated)	-4	7	-3	-1	-13	-4
Cc1noc(C)c1C(=O)OCC(=O)Nc1cccc(S(=O)(=O)N(C)C)c1	9	-20	-7	9	-5	-1
O=C1S/C(=C\c2ccc(N3CCOCC3)o2)C(=O)N1Cc1c(F)cccc1Cl	2	-3	0	17	-1	96*
Cc1ccc(NNS(=O)(=O)c2ccc(C)cc2)cc1	15	-16	15	-7	-5	7
C=C(C)[C@@H]1CC[C@]2(C(=O)O)CC[C@]3(C)C(CCC4[C@@]5(C)CC[C@H](O)C(C)(C)C5CC[C@]43C)C12 (some centres not stated)	.	-23	0	-18	-13	7
CCCCC#Cc1cncc(C(=O)N/N=C/c2cccc(OC)c2)c1	6	-4	0	0	-8	6
COc1cc2c3nnc(-c4ccc(F)cc4)c-3cn(Cc3cccc(F)c3)c2cc1OC	75*	9	5	8	-5	-8
CC(C)n1cnc2c(NCc3ccccc3)cc(N[C@H](C)CO)cc21	73*	1	-15	-10	-10	42
O=C(/C=C/c1cccc(Br)c1)OCC(=O)N1CCN(c2ccccc2)CC1	.	-10	-9	14	-2	-2
CCOc1ccc(NC(=O)/C=C/c2ccccc2)c([N+](=O)[O-])c1	-6	-63	-10	-51	-40	-80
O=C(NC(=S)Nc1ccccc1Br)C1CCCC1	-53	-5	15	-36	-39	-27
CC(C)Nc1ccc(Nc2ccnc3cc4ccccc4cc23)cc1	88*	11	-3	-30	-143	13
SMILES	MITF TRPM1 inh	Gli-Sufu block	Jurkat NFkB inh	697 NFkB inh	EBV LMP1 NFkB	Shn3 inh set2
CCn1c2ccccc2c2cc(/C=N/NC(=O)c3cc(O)cc(O)c3)ccc21	1	4	9	15	66*	-5
Cc1ccc(Nc2nc(N)nc(CCl)n2)cc1	-40	-17	-22	-2	-35	-98
CCOC(=O)/C=C1\NC(=O)C(C)S1 (configuration not stated)	-1	-1	1	17	-2	-1
CCOc1ccccc1N1CCN(CC(=O)Nc2ccccc2C(=O)NC2CC2)CC1	11	2	5	12	-5	39
COc1ccccc1NC(=O)CC(c1ccc(OC(C)C)cc1)c1ccccc1OC (configuration not stated)	8	-4	1	11	54*	18
NC(=Nc1nc(-c2ccccn2)cc2ccccc12)c1ccccn1	65*	87*	.	.	67*	88*
CC(C)CC(N)c1csc(NC(=O)NCCc2ccccc2)n1 (configuration not stated)	.	.	.	.	.	-4
Cn1c(O)c(C2=c3ccccc3=NC2=O)sc1=Nc1ccc(Cl)cc1	-54	15	-17	-24	-11	-18
CC(=O)N(C1CC(C)C(C#N)(C#N)C1(C#N)C#N)N(C)C (configuration not stated)	86*	1	-4	18	1	93*
CSc1nnc2c3ccccc3n(Cc3ccccc3)c2n1	6	9	-9	-13	5	6
CCn1c(SCC(=O)N/N=C/c2ccc(OC)c(OC)c2)nc2ccccc21	-9	1	2	7	16	26
COc1ccccc1NC(=O)COc1ccc2ccccc2c1	-20	10	0	2	-2	-3
O=C(Nc1cccc(O)c1)c1cccc(S(=O)(=O)Nc2cccc(O)c2)c1	3	-7	1	7	49*	-1
COc1cc2c3nnc(-c4ccccc4)c-3cn(Cc3ccc(F)cc3)c2cc1OC	27	24	7	-35	0	26
CCOC(=O)C(C(=O)OCC)c1cc(Br)c2noc3c2c1C(=O)c1ccccc1-3	95*	-8	10	-8	10	99*
Cc1ccc(C(=O)NCC(=O)NCC(=O)OCc2ccc(Oc3ccc([N+](=O)[O-])cc3)cc2)cc1	6	6	2	14	-2	12
CCc1nc(N)nc(N)c1-c1ccc(Cl)c(N=[N+]=[N-])c1	31	25	.	.	1	81*!
Nc1ncnc(Sc2ncccn2)c1[N+](=O)[O-]	79*	5	.	.	-57	-13
Cc1ccc(S(=O)(=O)N2CCCCC2C(=O)Nc2nncs2)cc1 (configuration not stated)	6	0	-15	1	-4	-12
O=C(c1ccccc1)N1CCSc2sccc2C1=O	50	-44	.	.	72*	27
Cc1ccccc1NC(=O)c1c([N+](=O)[O-])c(C(C)(C)C)nn1C	-5	5	8	-2	55*	17
CCCC(=O)N1CCN(c2ccc(NC(=O)c3cc4ccccc4o3)cc2Cl)CC1	?	1	40	-60	24	91*

Screening results as filed in PubChem.
